The full list was thinned out, with hits kept by preference.
ST2 IL33 inh = IL1RL1 inhibition. AlphaLISA ST2-Fc/biotin-IL-33 interaction, 1 h. inhibition, % for hits at 17 µM. 2.3% of 78,000 active. AID 1259354; in the data active means inhibition above about 30%
Target sequence (Q01638 whole entry, looked up): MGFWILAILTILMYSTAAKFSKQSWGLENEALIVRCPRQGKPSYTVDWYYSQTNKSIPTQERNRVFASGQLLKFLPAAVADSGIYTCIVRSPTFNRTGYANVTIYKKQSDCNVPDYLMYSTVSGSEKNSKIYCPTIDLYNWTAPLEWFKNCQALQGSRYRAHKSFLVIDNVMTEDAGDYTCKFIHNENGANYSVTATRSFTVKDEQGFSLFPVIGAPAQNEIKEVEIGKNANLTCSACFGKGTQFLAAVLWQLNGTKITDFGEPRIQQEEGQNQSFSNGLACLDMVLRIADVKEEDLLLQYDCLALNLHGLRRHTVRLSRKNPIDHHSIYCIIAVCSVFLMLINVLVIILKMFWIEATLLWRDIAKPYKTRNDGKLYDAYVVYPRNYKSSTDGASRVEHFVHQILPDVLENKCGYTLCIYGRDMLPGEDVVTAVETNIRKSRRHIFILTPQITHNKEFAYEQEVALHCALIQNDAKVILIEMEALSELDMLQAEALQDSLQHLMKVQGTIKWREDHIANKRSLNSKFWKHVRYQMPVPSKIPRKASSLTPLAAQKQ
The depositor's hits bear a star; i = inactive.

SMILES | ST2 IL33 inh
Cc1ccc(NC(=O)c2ccc(=O)n(Cc3ccc(F)cc3)c2)cc1 | i
Cc1cccc(N2C(=O)CC(N3CCN(c4ccc(F)cc4)CC3)C2=O)c1 (stereo not drawn) | i
COc1ccc(C(=O)c2nc3ccccc3n2C)cc1 | i
Cc1ccc(Nc2cc(C)nc(N3CCN(S(=O)(=O)c4ccc(-c5ccccc5)cc4)CC3)n2)cc1 | i
O=C1C(N2CCOCC2)=CC(=NS(=O)(=O)c2ccc(Cl)cc2)c2ccccc21 | 71.0%*
Cc1ccc2c(-c3cc4c(n(CC5CC5)c3=O)CCN(C(=O)c3cc5ncccn5n3)C4)cccc2n1 | i
COC(=O)c1ccc(CNC(=O)c2cn(Cc3ccccc3Cl)nn2)cc1 | i
O=C(NCc1ccc2c(c1)OCO2)c1cnccn1 | i
Cc1cc2n(c1)CCn1c(C)ccc1-2 | 63.0%*
Cc1ccc(-n2nc3c(c2NC(=O)c2cccc(C(F)(F)F)c2)CS(=O)C3)cc1 (stereo not drawn) | i
Cc1ccc2nc(-c3ccc(N)cc3O)oc2c1 | 34.0%*
N#Cc1ccc(Oc2ccc(C(=O)O)cc2)cc1C#N | i
COc1cc(-c2nnc3n2C(C)(C)Cc2ccccc2-3)cc(OC)c1OC | i
CC(=O)N1CCC(N2C[C@H](O)C[C@H]2c2nc(-c3ccc(C(F)(F)F)cc3)no2)CC1 | i
CCOc1ccc(NC(=O)c2cc(OC)cc(OC)c2)c([N+](=O)[O-])c1 | i
Cc1cc(C)c(C(=O)N(C)Cc2nc3ccc(Cl)cc3[nH]2)c(=O)[nH]1 | i
COc1ccc(C2C(C(=O)NC3CCCCCC3)c3cc(OC)c(OC)cc3C(=O)N2C)cc1 (stereo not drawn) | i
CC1=CC[C@@H]2CN(C(=O)C3(S(=O)(=O)c4ccccc4)CC3)C[C@@H]2C1 | i
Clc1ccc(Cl)c(SCCc2ccncc2)c1 | i
Cc1ccc(OCCCN2CCCCC2)c([N+](=O)[O-])c1 | i
Cc1ccc(O)c(C(=O)NCc2cccnc2N(C)CCc2ccccn2)c1 | i
COCCCN1C(=O)N(Cc2ccccc2)C(=O)C12CCN(Cc1c(F)cccc1Cl)CC2 | 32.0%*
COc1ccc2oc(=Nc3ccc(C#N)cc3)c(C(=O)Nc3ccccc3)cc2c1 | i
COc1cc(S(=O)(=O)Nc2ccc(Cc3ccncc3)cc2)c(OC)cc1Cl | i
CCC(=O)N1CCc2cc(Br)cc(S(=O)(=O)Nc3ccc(OC)cc3OC)c21 | i
SMILES | ST2 IL33 inh
Cc1cccc(NC(=O)c2ncn[nH]2)c1C | i
Cn1cc(C(=O)N2CCCC2)c2c3ccccc3n(C)c2c1=O | i
COc1ccc(CCN=CC2=C(O)CC(c3ccccc3)CC2=O)cc1OC (stereo not drawn) | i
O=C(Nn1cnnc1)c1ccc(C(=O)Nn2cnnc2)cc1 | i
CC1(C)C(=O)OC(c2ccccc2I)C(C)(C)C1=O (stereo not drawn) | i
CCCc1nc(C(=O)N2C[C@@H]3[C@H](C2)[C@H]2CC[C@@H]3O2)cs1 | i
O=C(c1ccc(Cl)cc1O)N1CCC2(CCOCC2)CC1 | i
COCCNC(=O)CN1C(=O)/C(=C\c2ccc(Cl)cc2)Sc2ccccc21 | i
CC(C)CNC(=O)c1cc(-c2ccc(Cl)c(Cl)c2)on1 | i
COCC(c1ccccn1)N(C)C(=O)c1ccc2c(c1)OCCN2C (stereo not drawn) | i
COc1cc(C=C2C(=O)OC(C)(C)OC2=O)cc(Cl)c1O | i
COCC(=O)Nc1ccc(-c2nc3ccc(C)cc3s2)cc1 | i
COc1ccc(-c2nc3s/c(=C\c4cc(C)c(O)c(C)c4)c(=O)n3n2)cc1 | 36.0%*
COc1cc(-c2nc(C=C3C(C)=Nc4ccccc43)c(O)o2)cc(OC)c1OC | 34.0%*
COCc1cc(CNC(=O)c2c(C)n(C)c3ccc(OC)cc23)[nH]n1 | i
O=C(O)C1CCCN1S(=O)(=O)c1ccc([N+](=O)[O-])cc1 (stereo not drawn) | i
Cc1ccccc1OC(=O)NC(=O)c1ccccc1 | i
CC(=O)Nc1nc2ccc(NC(=O)c3nn(C)cc3[N+](=O)[O-])cc2s1 | i
CC1CCN(C(=O)c2cc(-c3ccc(F)cc3)on2)CC1 | i
COc1cccc(/C=C2/SC(N3CCCC3)=NC2=O)c1OC | i
CCn1cc(C(=O)N2CCCCC2)c2cc(OC)c(OC)cc2c1=O | i
Cc1cc(N2CC[C@@H](N3CCOCC3)[C@H](O)C2)nc(-c2ccccc2)n1 | i
Cc1nc2sccn2c1C(=O)N1[C@H]2CCNC[C@@H]1CC2 | i
CCc1nnc(NC(=O)c2sc3cc(C)ccc3c2Cl)s1 | i
[O-][n+]1cccc2c(Br)cc(Br)c(O)c21 | 30.0%*
SMILES | ST2 IL33 inh
CCOC(=O)Cn1c(=O)oc2cc(Cl)ccc21 | i
CCOC(=O)c1nn(Cc2ccc(OC)cc2)c2c1CN(C(=O)C1CCCO1)CC2 (stereo not drawn) | i
Cc1ccc(N=Cc2ccc(Br)c([N+](=O)[O-])c2)c(O)c1 | i
N[C@@H]1c2ccccc2C2(CCN(C(=O)c3ccc(CO)o3)CC2)[C@H]1O | i
COC(=O)C1(C(=O)N2CCNC(=O)C2c2ccc(F)cc2)CC1 (stereo not drawn) | i
CCOc1ccc(-c2cn(-c3ccc(Br)cc3)c(=O)[nH]2)cc1Cl | i
CCCN(Cc1cccc([N+](=O)[O-])c1)CC1CC1 | 96.0%*
O[C@H]1[C@H](NCc2ccc(-c3ccccc3)cc2)[C@H]2CO[C@H](O2)[C@@H]1Oc1ccccc1 | i
COc1ccc(C(=O)Nc2ccccc2F)cc1 | i
O=C(O)CCc1ccc(-c2ccc(F)cc2)o1 | i
Cc1ccccc1OCc1nc(C#N)c(N2CCCC2)o1 | 71.0%*
CC(C)NC(=O)C1CCC(=O)N1C1CCCC1 (stereo not drawn) | i
CCCn1cnc2c1CN(S(=O)(=O)c1cccc3cccnc13)[C@H](C(=O)OC)C2 | i
Cc1ccc(-n2ccn3c(CCC(=O)NCCc4ccc(S(N)(=O)=O)cc4)nnc3c2=O)cc1C | i
Cc1ccc(Nc2nc(-c3ccc(F)cc3)cs2)cc1C | i
O=C(Nc1ccc(O)cc1)C1CC=CCC1 (stereo not drawn) | 34.0%*
O=C1C(=O)N(CN2CCCCCC2)c2ccccc21 | 42.0%*
COc1ccc(-n2nc3c(c2NC(=O)c2cccc(OC)c2)CS(=O)C3)cc1 (stereo not drawn) | i
Nc1ccc(Sc2cccc(S(=O)(=O)c3cccc(Sc4ccc(N)cc4)c3)c2)cc1 | i
O=C(Cc1ccc(Cl)cc1)NC1CC(=O)N(c2ccccc2)C1 (stereo not drawn) | i
O=C(N1CCc2ccccc21)C1(S(=O)(=O)c2ccc(Cl)cc2)CC1 | i
CC(=O)c1cc2c(N)c(C(=O)c3ccc(Cl)cc3)sc2nc1C | 38.0%*
COc1ccc(Br)cc1/C=C1\C(=O)Nc2ccc(Br)cc21 | 36.0%*
O=C(O)c1ccc(S(=O)(=O)N2CCCC2)cc1 | 35.0%*
CC(C)Cc1nc(C(C)NS(C)(=O)=O)n(-c2ccc3c(c2)OCCO3)n1 (stereo not drawn) | i
O=C(c1ccc2c(c1)C1C=CCC1C(c1ccc([N+](=O)[O-])cc1)N2)N1CCCC1 (stereo not drawn) | 40.0%*
